Common to all, as to assay: NCI-60 one-dose screen, 48 h (100 = growth as untreated, 0 = no growth, -100 = all killed)
Common to all, as to details: 10 µM unless noted

The subject of assay [1] is RPMI-8226 leukemia.
The test system of assay [2] is OVCAR-8 ovarian.
Assay [3] deals with OVCAR-5 ovarian.
The test system of assay [4] is OVCAR-4 ovarian.
Assay [5] has as its system SK-OV-3 ovarian.
Assay [6] deals with IGROV1 ovarian.
Assay [7] has as its system OVCAR-3 ovarian.
For assay [8], the system named is HS 578T breast.
The test system of assay [9] is NCI/ADR-RES ovarian.
Assay [10] has as its system SR leukemia.

Compounds without any hit were thinned out: in the full panel of roughly 83,000, 20% have a hit.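 Testing used 96-well plates and a 48-hour single-concentration exposure. Example: -40 means 40% of the starting cells died.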 A number with no mark means an inactive call. Calls of active or inactive are those of the source. Rule for the calls: active = growth percent below 10; inactive = the rest.

With `COc1ccc(-c2cnc3c(-c4cccc5ncccc45)cnn3c2)cc1`, the growth was 68.1% in [1]; 26.8% in assay [2]; 82.1% in assay [3]; 6.3% (active) in [4]; 24.4% in assay [5]; 45.1% in assay [6]. In addition, the figures for the growth in assay [7], in assay [8] and in assay [9] were 57.7%, 25.4% and 45.4%, respectively.

For the compound `CCN1CCN(CCNc2nccc(-c3c(-c4cccc(OC)c4)nc4occn34)n2)S1(=O)=O`, the growth was 96.2% in assay [1]; 99.3% in assay [2]; 130% in assay [3]; 114% in assay [4]; 92% in [5]; 79.9% in assay [6]. In addition, the growth in assay [7] is 107%; in assay [8] it was 114%; in assay [9] it was 109%.

For the compound `O=C1NN(C(=O)c2ccccc2)C(c2ccc(Cl)c(Cl)c2)=C/C1=C\c1ccc([N+](=O)[O-])cc1`, the growth in [1] is 59.2%; in [2], 89.3%; in assay [3], 113%; in assay [4], 75.2%; in assay [5], 96.7%; in assay [6] it was 84.3%. Besides, the growth in assay [7] is 86.6%; in assay [8], 78.3%; in assay [9], 92.6%.

For the compound `CC(c1ccccc1)C(C(=O)c1ccccc1)c1ccccc1` (stereo not drawn), the growth is 107% in assay [1]; 63.7% in assay [2]; 101% in [3]; 96% in assay [4]; 101% in [5]; 99.5% in [6]. Besides, the growth in [7] is 110%; in assay [8], 91.2%; in assay [9], 80.3%.

With `CCOC(=O)c1cc(C(=O)c2cc(OC)cc(OC)c2)n2ccc3ccccc3c12`, the growth in [1] is 108%; in assay [2] it was 89.9%; in [3], 98%; in [4], 88.8%; in [5], 98.2%; in assay [6], 102%. Besides, the results for the growth in assay [7], in [8] and in assay [9] were 112%, 82.5% and 92.8%, respectively.

`CC(=O)O[C@@H]1C2CCC3C(CC[C@@]4(C)C3CC[C@@H]4C(C)N(C)C)[C@@]2(C)CC[C@@H]1NC(=O)C=C(C)C` (stereo partly drawn): the growth was -34.5% (active) in assay [10]; 44.3% in assay [2]; 83.8% in assay [3]; 65.4% in assay [5]; 37.8% in [6]; 0.951% (active) in assay [7]. Also, the growth was 16% in assay [8] and 37.6% in assay [9].

For `Cc1nn(-c2ccccc2)c(Cl)c1/C=N\N=c1/sc2ccccc2n1C`, the growth was 78.6% in assay [1]; 98.2% in [2]; 92.6% in assay [3]; 117% in assay [4]; 94.7% in assay [5]; 96.2% in assay [6]. In addition, the growth is 111% in assay [7], 104% in [8] and 104% in assay [9].

`CC(C)(C)[Si](C)(C)OC1[C@@H](O[Si](C)(C)C(C)(C)C)[C@@H](CNC(=O)NC(=O)CCl)O[C@H]1n1cnc2c(NC(=O)Nc3ccccc3)ncnc21` (stereo partly drawn): the growth in [1] was 16.7%; in assay [2], 1.14% (active); in [3] it was 5.37% (active); in assay [4], -42.3% (active); in assay [5], -92.9% (active); in assay [6], -50.4% (active). The growth is -82.1% (active) in assay [7], -4.28% (active) in assay [8] and 20.3% in [9].

With `Cc1cnc(C(=O)Nc2nc3ccc(S(=O)(=O)Nc4ccc(C(C)(C)C)cc4)cc3[nH]2)cn1`, the growth in assay [10] is 12.3%; in [2] it was 29.2%; in [3], 34.8%; in assay [5] it was 43%; in assay [6], 35.1%; in [7], -14.3% (active). In addition, the results for the growth in [8] and in [9] were 4.25% (active) and 13.8%, respectively.

`COc1cc2cc(Oc3cccc(NC(=O)Nc4cc(C(F)(F)F)cc(C(F)(F)F)c4)c3)c(C)nc2cc1OC`: the growth is 1.15% (active) in [1]; 14.2% in assay [2]; 14.6% in assay [3]; 27.9% in assay [4]; -1.05% (active) in assay [5]; 19.8% in assay [6]. The growth in assay [7] is 1.71% (active); in assay [8], -10.7% (active); in assay [9], 7.03% (active).

On to `CCNC(=O)Oc1ccc(/C(=C(\C)c2ccccc2)c2ccc(OCCN3CCCCC3)cc2)cc1`, for which the growth in [1] was 38.7%; in assay [2], 73.6%; in assay [3] it was 84.8%; in [4], 65.5%; in assay [5], 53.6%; in assay [6], 79.9%. Besides, the growth was 69.4% in [7], 57.5% in [8] and 66.8% in assay [9].

`C#Cc1cccc(NC(=O)c2cccc(NC(=O)CCl)c2)c1`: the growth in [1] was -3.03% [8.25 µM] (active); in assay [2] it was -28.3% [8.25 µM] (active); in assay [3] it was 8.37% [8.25 µM] (active); in [4], -38.1% [8.25 µM] (active); in assay [5], 56.4% [8.25 µM]; in [6] it was -53.5% [8.25 µM] (active). For the same compound, the growth in assay [7] is -71.3% [8.25 µM] (active); in assay [8], 31.8% [8.25 µM]; in assay [9], -11.5% [8.25 µM] (active).

With `OCc1cnc2ccccc2c1NC1CCCCCC1`, the growth in assay [1] is 75%; in assay [2] it was 84.7%; in [3], 100%; in [4], 86.3%; in [5], 97.7%; in assay [6], 95.5%. For the same compound, the growth in [7] is 89.5%; in assay [8], 90.5%; in [9] it was 57.5%.

Consider `COc1cc(/C=C/C(=O)c2nc3cc(F)ccc3nc2C)cc(OC)c1OC`, for which the growth in [1] is -4.08% (active); in assay [2], 36%; in [3], 89.7%; in [4], 77.8%; in [5] it was 113%; in assay [6] it was 34.8%. Further, the growth in assay [7] was 55.3%; in assay [8], 61.4%; in [9], 41.3%.

On to `COC(=O)c1ccc2c(c1)[n+](=O)c(C(C)=O)c(C(F)(F)F)n2[O-]`, for which the growth in assay [1] is -48% (active); in [2], 9.07% (active); in assay [3], -12.9% (active); in assay [4], -42% (active); in assay [5] it was -31.4% (active); in assay [6] it was -78.3% (active). In addition, the growth was -92.8% (active) in assay [7], -19.4% (active) in [8] and -40.7% (active) in assay [9].

For the origin of these results see PubChem BioAssay (NCI).
